The record followed here is publication PMC4336329 (PLoS ONE, 2015).

In all, about 310,000 compounds went through this assay and about 14,000 (4.5%) showed an effect of 50% or more. The effect is printed as a negative number. What follows is part of a selection rich in strong results, with near analogues and random picks from the rest.
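Also: peak tail current of the secondary pulse compared with the same well before compound.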

In the assay the target is human ether-à-go-go-related gene (hERG) potassium channel (human, UniProt Q12809). Briefly: primary screen, population patch clamp on CHO cells stably expressing hERG; higher = less effect of the substance.
Chain of human ether-à-go-go-related gene (hERG) potassium channel (Q12809 whole entry, looked up): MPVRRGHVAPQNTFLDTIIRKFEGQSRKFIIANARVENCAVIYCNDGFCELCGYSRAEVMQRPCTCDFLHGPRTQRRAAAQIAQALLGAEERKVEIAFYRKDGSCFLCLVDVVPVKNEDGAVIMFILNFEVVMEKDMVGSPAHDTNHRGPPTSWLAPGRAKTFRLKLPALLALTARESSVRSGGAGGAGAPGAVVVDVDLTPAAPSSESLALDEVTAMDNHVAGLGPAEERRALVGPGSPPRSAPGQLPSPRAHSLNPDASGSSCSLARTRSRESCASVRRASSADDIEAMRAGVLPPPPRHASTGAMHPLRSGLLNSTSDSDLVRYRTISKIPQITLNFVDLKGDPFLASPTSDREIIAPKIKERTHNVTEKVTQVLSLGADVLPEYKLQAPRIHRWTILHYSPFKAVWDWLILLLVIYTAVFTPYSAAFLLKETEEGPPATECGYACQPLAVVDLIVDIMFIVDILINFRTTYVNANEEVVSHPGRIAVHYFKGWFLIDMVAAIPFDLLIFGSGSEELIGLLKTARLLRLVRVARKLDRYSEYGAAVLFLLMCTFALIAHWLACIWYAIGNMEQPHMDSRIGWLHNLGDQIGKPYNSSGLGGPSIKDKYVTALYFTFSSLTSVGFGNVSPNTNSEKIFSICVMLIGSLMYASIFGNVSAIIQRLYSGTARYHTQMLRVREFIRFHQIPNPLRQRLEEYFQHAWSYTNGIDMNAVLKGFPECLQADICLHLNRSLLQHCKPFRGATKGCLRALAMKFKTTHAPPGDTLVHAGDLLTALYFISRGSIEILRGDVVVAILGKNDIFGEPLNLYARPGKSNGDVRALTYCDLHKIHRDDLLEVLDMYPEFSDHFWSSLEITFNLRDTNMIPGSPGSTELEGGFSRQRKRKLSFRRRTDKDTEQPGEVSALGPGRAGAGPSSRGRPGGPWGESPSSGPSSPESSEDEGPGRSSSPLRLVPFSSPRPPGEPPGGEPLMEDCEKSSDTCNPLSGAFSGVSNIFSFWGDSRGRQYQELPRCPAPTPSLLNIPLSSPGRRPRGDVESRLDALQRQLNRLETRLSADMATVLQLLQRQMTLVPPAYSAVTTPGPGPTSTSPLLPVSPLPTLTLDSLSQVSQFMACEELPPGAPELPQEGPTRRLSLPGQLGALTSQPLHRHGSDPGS
In the case of `COc1ccc(N(C2=NCCCS2)S(=O)(=O)c2ccc(C(C)(C)C)cc2)cc1`, the “hERG current change (%, negative = inhibition) at 10uM” value is 0.221%. As for `CN(C)S(=O)(=O)NCC1CCCN(Cc2cc3ccccc3s2)C1` (stereo not shown), the “hERG current change (%, negative = inhibition) at 10uM” value is recorded as -6.37%.

Consider `Cc1cc(NC(=O)COC(=O)C2CCN(C(=O)c3ccc(Cl)cc3)CC2)no1`, for which the “hERG current change (%, negative = inhibition) at 10uM” value is on record as -19.2%.

For the compound `CC(C)(C)CC(C)(C)NC(=O)c1ccc2snnc2c1`, the “hERG current change (%, negative = inhibition) at 10uM” value came to -13.6%. As for `Cc1ccc(S(=O)(=O)NC2=NCN(CCN3CCOCC3)CN2)cc1`, the “hERG current change (%, negative = inhibition) at 10uM” value is given as 8.55%. In the case of `Cc1nc(Nc2cccc(O)c2)c2c3c(sc2n1)CCC3`, the “hERG current change (%, negative = inhibition) at 10uM” value was -1.85%. The result for `O=C(NCc1ccco1)/C(=C/c1ccco1)NC(=O)c1ccccc1` reads 4.34%; that for `Cc1ccc(NC(=O)CSc2nnc(-c3cccnc3)n2-c2ccc(C)cc2)cc1`, -21.4%. With `Nc1nnc(SCC(=O)Nc2ccc(Cl)c(C(=O)O)c2)s1`, the “hERG current change (%, negative = inhibition) at 10uM” value is 19.8%. Turning to `O=C(c1ccccc1)N1CCN(C(=S)NCCc2ccccc2)CC1`, the “hERG current change (%, negative = inhibition) at 10uM” value is reported as -65.7%.

For the compound `Cc1ccc(/C=N/N2CCN(C3c4ccccc4-c4ccccc43)CC2)s1`, the “hERG current change (%, negative = inhibition) at 10uM” value is given as 0.486%. The result for `CCCCCCc1nnc(N)s1` reads -0.995%; that for `CC(NC(=O)COC(=O)Cc1ccsc1)C1CC2CCC1C2` (stereo not shown), -12.1%. The result for `CCOC(=O)C1C(=O)NC(N2CCN(CC)CC2)=NC1c1ccccc1` (stereo not shown) reads 16.8%.

For the compound `COc1ccc2c(c1)C(c1ccc(N3CCOCC3)cc1)=NNC(c1cccnc1)=N2`, the “hERG current change (%, negative = inhibition) at 10uM” value is listed as -5.34%.

For the compound `O=C(CSc1ncnc2c1oc1ccccc12)NCc1ccco1`, the “hERG current change (%, negative = inhibition) at 10uM” value is given as -12.4%. As to `Cc1ccc(NC(=O)C(=O)NCc2ccc(/C=N/NC(=O)c3c(C)nc4ccccn34)o2)cc1`, the “hERG current change (%, negative = inhibition) at 10uM” value was 1.37%.

Consider `CCOc1cc(N2CCOCC2)c(OCC)cc1NC(=O)CN1C(=O)NC(C)(C2CC2)C1=O` (stereo not shown), for which the “hERG current change (%, negative = inhibition) at 10uM” value amounted to 26.8%. The result for `NC(=S)c1cnn2c(-c3cccc(C(F)(F)F)c3)ccnc12` reads 14.2%; that for `Cc1cc(C=C2C(=O)c3ccccc3C2=O)c(C)n1-c1ccc(C(=O)O)cc1`, 1.68%; that for `c1cc2c3c(cccc3c1)C(N1CCOCC1)=N2`, -31%.

On to `CN1C(C(=O)NCc2ccc(OC(F)(F)F)cc2)CC2Cn3c(nc4ccccc43)C21` (stereo not shown), for which the “hERG current change (%, negative = inhibition) at 10uM” value is reported as -78.7%. For `CC1(C)Cc2nc3sc4c(N(CCO)CCO)ncnc4c3cc2CO1`, the “hERG current change (%, negative = inhibition) at 10uM” value was found to be 3.56%. The same measure for `C/C(=N/NS(=O)(=O)c1ccc(C)cc1)c1ccc2c(c1)OCO2`: 13%.

Take `Cl.O=C(c1ccco1)N1CCN(C(c2ccc(F)cc2)c2nnnn2Cc2cccs2)CC1` (stereo not shown): the “hERG current change (%, negative = inhibition) at 10uM” value was -57%.

`C[C@@H](C(=O)NCc1ccc(S(C)(=O)=O)cc1)[C@H]1C[C@]1(C)[C@H](NC(=O)OCc1ccccc1)c1ccccc1`: the “hERG current change (%, negative = inhibition) at 10uM” value is on record as -35.4%. The same measure for `COC(=O)CSc1nnc(SCc2ccc(Cl)cc2)s1`: -0.477%; for `CCSc1nnc(-c2cccc(S(=O)(=O)N(C)C)c2)n1-c1cc(OC)ccc1OC`: -49.8%; for `COCCn1c(C)cc(C2=NNC(=Nc3ccc(Cl)cc3Cl)SC2)c1C`: 7.57%. As for `COc1ccc2c(c1)CCc1c(C(=O)N3CCCC3)noc1-2`, the “hERG current change (%, negative = inhibition) at 10uM” value is reported as -7.79%. The same measure for `O=C(N/N=C/c1ccc(Cl)cc1)c1nc2ccc([N+](=O)[O-])cc2c(=O)[nH]1`: -27.3%. The result for `COc1cc(Cl)c(C)cc1NC(=O)CSc1nnc(-c2ccco2)n1CC(C)C` reads -62.1%. The result for `Cc1cc(S(=O)(=O)N2CCC(N3CCCCC3)CC2)ccc1-n1cnnn1` reads -1.17%; that for `C=CCn1c(SCc2ccc3nonc3c2)nnc1-c1cccs1`, -68.7%; that for `Cn1cnnc1Sc1ccc(C(=O)OCC(=O)NCC(F)(F)F)cc1[N+](=O)[O-]`, 0.021%.

As for `Cl.O=C(CCN1CCc2ccccc2C1)c1ccc2c(c1)OCCO2`, the “hERG current change (%, negative = inhibition) at 10uM” value is -32.2%.

As to `Cc1ccccc1CN1CCN(CC(=O)NCCCN2CCN(c3ccc(F)cc3)CC2)C1=O`, the “hERG current change (%, negative = inhibition) at 10uM” value is on record as -71.2%. For the compound `OCC1(CCc2ccccc2)CCCN(CCCc2ccccc2)C1` (stereo not shown), the “hERG current change (%, negative = inhibition) at 10uM” value is -70.9%. Consider `CCC(Sc1nc2ccsc2c(=O)n1-c1ccc(Cl)c(C)c1)C(=O)NCc1ccco1` (stereo not shown), for which the “hERG current change (%, negative = inhibition) at 10uM” value came to -16.8%.

In the case of `O=C(CN1C2CCCC1CC(NC(=O)c1ccccc1)C2)Nc1ccccc1C(F)(F)F` (stereo not shown), the “hERG current change (%, negative = inhibition) at 10uM” value was 6.14%. On to `COC(=O)c1oc2ccc(Br)cc2c1NC(=O)CN1CCN(C)CC1`, for which the “hERG current change (%, negative = inhibition) at 10uM” value is -62.3%. The same measure for `CCCC(=O)Nc1cc(C(=O)N2CCC3(CC2)OCCO3)ccc1S(=O)(=O)c1ccc(C)cc1`: -14%; for `Cn1ccnc1/C(=N\NC(=O)c1ccccc1)c1cccc([N+](=O)[O-])c1`: -68.6%; for `Cc1ccc(-c2noc(CSc3nnc(-c4ccccc4)n3C)n2)cc1`: -3.5%.

Turning to `O=C(Cc1ccc([N+](=O)[O-])cc1)N1CCN(Cc2ccc3c(c2)OCO3)CC1`, the “hERG current change (%, negative = inhibition) at 10uM” value turned out to be -45.5%. The result for `O=C(C1CCN(Cc2ccc(F)cc2)CC1)N1CCN(C/C=C/c2ccccc2)CC1.O=C(O)C(=O)O` reads -63.6%; that for `CCCc1ncc(CN2CCC(C(=O)Nc3cccc(-c4cscn4)c3)CC2)cn1`, -34.9%. The result for `O=S(=O)(NCCCSc1ccccc1)c1ccccc1F` reads -79.6%.

`Cc1nc2cc(-c3cccc(F)c3)nn2c(C)c1CCC(=O)N1CCC2(CC1)OCCO2`: the “hERG current change (%, negative = inhibition) at 10uM” value came out at -37.5%.

Regarding `CCN(CC)c1ccc(/C=N/NC(=O)c2cccc(S(=O)(=O)N3CCOCC3)c2)cc1`, the “hERG current change (%, negative = inhibition) at 10uM” value is listed as -24.4%. `COc1ccc(NC(=O)C2CCN(C(=O)Nc3ccccc3)CC2)cc1S(=O)(=O)N(C)C`: the “hERG current change (%, negative = inhibition) at 10uM” value is on record as 12.5%. The same measure for `Cc1ccc(S(=O)(=O)Nc2c(C)n(C)n(-c3ccccc3)c2=O)cc1C(=O)OC(C)C(=O)N(C)c1ccccc1` (stereo not shown): -10.5%; for `CCc1ccc2c(c1)C(C)=CC(C)(C)N2`: 17%; for `COc1ccc(/C=N/NC(=O)c2ccccc2O)cc1CN1CCOCC1`: -12.8%. The same measure for `Cc1ccc(-n2c(=O)c3c4c(sc3n(Cc3cc(=O)n5ccccc5n3)c2=O)CCC4)cc1C`: -69.1%; for `C=C1SC(=Nc2c(C)cccc2Cl)N(C(=O)c2sc3ccccc3c2Cl)C12CCCCC2`: 25.8%; for `CCOC(=O)N1CCC(NC(=O)Cn2c3c(c(-c4ccccc4Cl)cc2=O)CCC3)CC1`: -8.61%. The result for `COc1ccc(/C(C)=N/NC(=O)CCC(=O)Nc2ccc(Cl)cc2Cl)c(OC)c1` reads -3.74%; that for `COCCCN1CN(S(=O)(=O)c2ccc(Cl)cc2)c2nc3ccccc3nc21`, -32.7%. With `O=C(N/N=C/c1c(O)n(-c2ccccc2)c(=O)[nH]c1=O)c1ccncc1`, the “hERG current change (%, negative = inhibition) at 10uM” value was 16.2%. In the case of `CCN(CC(=O)Nc1c(F)cccc1F)C(=O)CCNS(=O)(=O)c1ccc(C)c(C)c1`, the “hERG current change (%, negative = inhibition) at 10uM” value is 1.26%. Consider `COc1cc(CNn2cn[nH]c2=S)cc(Br)c1OCc1ccccc1F`, for which the “hERG current change (%, negative = inhibition) at 10uM” value is 6.75%. `CCOc1ccc(NC(=O)c2ccc(CN3CCc4ccccc4C3)cc2)cc1`: the “hERG current change (%, negative = inhibition) at 10uM” value was 0.805%. For `COc1ccc(CN2CCC(CO)(Cc3ccccc3C(F)(F)F)CC2)c(F)c1`, the “hERG current change (%, negative = inhibition) at 10uM” value is listed as -67.3%.

With `COC(=O)c1ccccc1NC(=S)NC(NC(=O)COc1ccccc1)C(Cl)(Cl)Cl` (stereo not shown), the “hERG current change (%, negative = inhibition) at 10uM” value was 7.66%. The result for `Cc1cc(NC(=O)CCN2CCC(C)CC2)ccc1Br.Cl` reads -57.6%; that for `O=C(CCC1CCCCC1)NCCN1C2=NC[C@H](Cc3ccc(O)cc3)N2C[C@H]1Cc1ccc(O)cc1`, -4.37%; that for `Cl.NCCNc1ccc([N+](=O)[O-])cc1`, -6.16%. The result for `CCN1C(=O)c2ccccc2Sc2ccc(C(=O)NCCN3CCOCC3)cc21` reads -5.49%. The result for `CCOc1ccc(C(=O)NC2CCN(CC(=O)NCc3ccccc3)CC2)cc1` reads -29.3%; that for `O=C(N/C(=C/c1cccc([N+](=O)[O-])c1)C(=O)N1CCOCC1)c1ccc(Br)cc1`, -46.6%. On to `COc1ccc(Cn2c(O)c(C=Nc3ccc(C)cc3)c3ccccc3c2=O)cc1`, for which the “hERG current change (%, negative = inhibition) at 10uM” value is listed as 2.35%. The result for `COc1cccc(NC(=O)CN(C)C(C)C(=O)Nc2ccc(C#N)cc2)c1` (stereo not shown) reads -59.3%. On to `Cc1cc(OCC(O)CN2CCc3ccccc3C2)cc(C(C)C)c1.Cl` (stereo not shown), for which the “hERG current change (%, negative = inhibition) at 10uM” value is listed as -56.2%. The result for `O=C(Nc1ccccc1)C1=C[C@@H](c2ccccc2)C[C@@H](OCc2ccc(CO)cc2)O1` reads 2.2%; that for `CN(C)S(=O)(=O)c1cccc(C(=O)NCC(=O)NC2CCN(Cc3ccccc3)CC2)c1`, 3.32%. In the case of `CN1CCN(c2nc3ccccn3c(=O)c2/C=C(\C#N)S(=O)(=O)c2ccccc2)CC1`, the “hERG current change (%, negative = inhibition) at 10uM” value worked out at -24.9%.

`Cc1cccc(NC(=O)/C=C/c2ccc3c(c2)OCO3)n1`: the “hERG current change (%, negative = inhibition) at 10uM” value turned out to be 19.1%. `CCC1Oc2ccc(C)cc2N(CC(=O)N2CCCC2)C1=O` (stereo not shown): the “hERG current change (%, negative = inhibition) at 10uM” value was 23.2%.

As for `Cc1ccc(Cc2c(C)c(C#N)c3[nH]c4ccccc4n3c2=O)cc1`, the “hERG current change (%, negative = inhibition) at 10uM” value was 11.4%. The same measure for `CN(Cc1nccs1)C(=O)c1ccc(OC2CCN(CCc3ccccc3)CC2)cc1`: -58.9%; for `CCSc1nc(O)cc(=O)n1-c1ccc(OC)cc1`: 3.73%. For `O=C(CN1C(=O)CSc2ccc(S(=O)(=O)N3CCCCC3)cc21)NCc1ccccc1Cl`, the “hERG current change (%, negative = inhibition) at 10uM” value is reported as -15.1%.

With `Cc1ccc(C2=NN(CC(=O)O)C(=O)CC2)cc1`, the “hERG current change (%, negative = inhibition) at 10uM” value is -51.4%. Turning to `Cn1cc(S(=O)(=O)N2CCCC2)cc1C(=O)N1CCN(c2ccccc2)CC1`, the “hERG current change (%, negative = inhibition) at 10uM” value is recorded as -35.8%.
